In all, about 33,000 sequences were measured (“E-score (-0.5 to 0.5)”: median about -0.016, highest 2% from about 0.3 on). Only a selection was taken, and the highest values are over-represented in it overall.
The sequences below were run against T1, Yer184c (UniProt P39961) (assay: PBM E-score (8-mer binding enrichment) (E-score (-0.5 to 0.5)); higher = stronger / more preferred TF binding). Details: protein concentration: 100 nM; construct: GST-full length.
T1 sequence: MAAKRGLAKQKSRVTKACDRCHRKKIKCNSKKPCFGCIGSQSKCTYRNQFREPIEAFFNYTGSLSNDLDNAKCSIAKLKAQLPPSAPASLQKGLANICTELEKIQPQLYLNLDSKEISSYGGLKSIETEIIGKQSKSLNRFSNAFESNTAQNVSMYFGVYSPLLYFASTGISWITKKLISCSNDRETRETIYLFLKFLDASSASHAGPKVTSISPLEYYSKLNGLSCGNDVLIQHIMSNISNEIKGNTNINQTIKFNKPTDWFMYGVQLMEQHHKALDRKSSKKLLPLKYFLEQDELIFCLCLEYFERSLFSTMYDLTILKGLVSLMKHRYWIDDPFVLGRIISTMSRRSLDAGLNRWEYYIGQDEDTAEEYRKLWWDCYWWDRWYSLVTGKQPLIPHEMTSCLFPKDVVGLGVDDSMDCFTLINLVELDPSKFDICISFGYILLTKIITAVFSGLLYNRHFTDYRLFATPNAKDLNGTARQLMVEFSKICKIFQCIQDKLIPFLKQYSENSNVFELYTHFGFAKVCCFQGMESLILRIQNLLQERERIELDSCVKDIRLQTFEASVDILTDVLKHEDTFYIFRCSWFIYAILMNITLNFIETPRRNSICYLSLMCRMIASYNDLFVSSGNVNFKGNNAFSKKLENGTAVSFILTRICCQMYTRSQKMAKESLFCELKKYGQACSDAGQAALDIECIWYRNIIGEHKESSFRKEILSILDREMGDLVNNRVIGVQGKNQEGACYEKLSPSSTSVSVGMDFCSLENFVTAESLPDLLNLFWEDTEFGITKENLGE
Procedure: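 Universal 'all 10-mer' protein binding microarrays (Agilent AMADID 015681) probed with GST-tagged S. cerevisiae TFs (full-length or DBD) made by in vitro transcription/translation (PURExpress), about 100-200 nM. Bound TF was detected with fluorescent anti-GST. Each ungapped 8-mer (which stands for itself and its reverse complement) is scored by the PBM enrichment score (E-score), a modified Wilcoxon-Mann-Whitney statistic from -0.5 to +0.5, computed with the Universal PBM Analysis Suite. Scale: above 0.35 generally sequence-specific binding.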

Row | Sequence | PBM E-score
1 | ATTGCCGG | 0.348
2 | TCGCGGAA | 0.137
3 | CAAAGGGA | -0.166
4 | ACCCTCCC | 0.0834
5 | AAGAGCAA | -0.0457
6 | AATGCCTG | -0.123
7 | AGAATTGC | -0.134
8 | CAACATCG | 0.0608
9 | TTTATAAA | 0.348
10 | TCCAGGCA | -0.15
11 | ACGCTTCC | 0.0165
12 | GCACTACA | -0.142
13 | TATATACA | 0.164
14 | ATATGGCA | -0.15
15 | AACCGGCT | 0.264
16 | AATCCGGC | 0.3
17 | GCCGAGGC | 0.386
18 | AAACGGAA | 0.403
19 | AACCTAAG | -0.181
20 | CCGAACTA | 0.323
21 | CTCTTATA | 0.145
22 | CATTCGGC | 0.269
23 | CTCATTAA | 0.067
24 | ATATATAG | 0.282
25 | CCACGGAG | 0.0656

Row | Sequence | PBM E-score
26 | ATTTCCGC | 0.307
27 | CGTCAACC | -0.137
28 | GCGCCGCC | 0.122
29 | GAGGGAGC | -0.277
30 | GACACCTA | -0.129
31 | GGACTTTA | 0.156
32 | AGCCGCGC | 0.103
33 | AGGCGAGG | -0.204
34 | TACCGGCA | 0.251
35 | CTCCGGGC | 0.0789
36 | TGTTTAAA | 0.0737
37 | CCGGTCGA | 0.141
38 | GATCCGTA | 0.17
39 | ATACCCAT | -0.0126
40 | ATATCACC | 0.093
41 | CCATAACC | -0.184
42 | CCGGCGCA | 0.277
43 | CGCGGAAC | 0.382
44 | GCCCGGGA | 0.282
45 | CGGGAACA | 0.313
46 | CGAACACG | 0.172
47 | GAGCATCC | -0.111
48 | CATTTCCG | 0.3
49 | ACGCGGCA | 0.096
50 | CGCCACCG | -0.156

Row | Sequence | PBM E-score
51 | GCCGAACC | 0.323
52 | ATCTTCGG | 0.35
53 | TGGCTCAA | -0.0833
54 | ACTCGGAC | 0.208
55 | TAACAATA | 0.158
56 | GCGGTTAA | 0.0539
57 | TCCTGCGA | 0.00447
58 | ATTCCGAG | 0.353
59 | GGCGGCAC | 0.0696
60 | ATCGGAGA | 0.216
61 | GTCTTTCA | -0.0723
62 | CCGAACGC | 0.274
63 | GCGCCCTA | -0.135
64 | CCGGAACA | 0.435
65 | ACCGGACT | 0.101
66 | CAGAGCAA | 0.108
67 | AAATCGGT | 0.0224
68 | AGGAACTA | -0.103
69 | CACCTTGA | -0.151
70 | GCCGCCGA | 0.264
71 | CCGCCGAG | 0.304
72 | ACTAGCAC | -0.174
73 | CCGGCAAC | 0.293
74 | CACCGAAG | 0.192
75 | ATCCGACC | 0.0769

Row | Sequence | PBM E-score
76 | AGACCTAA | -0.106
77 | CAATCCGG | 0.316
78 | TAGCCGGA | 0.401
79 | AGTCGGAC | 0.0344
80 | AGAGTGAG | -0.128
81 | ATTTTAGA | 0.0124
82 | GGAAATAA | 0.319
83 | ACGGAAAC | 0.306
84 | GAGCCTAA | -0.0836
85 | ACGTTAGT | -0.0893
86 | GTTATAAA | 0.0949
87 | AACCGGAT | 0.366
88 | GGGAACAA | 0.158
89 | AGGGGCTC | -0.341
90 | CGGCCGCA | 0.277
91 | AACCGAAG | 0.259
92 | ACGGACTC | 0.0365
93 | AATATCCA | 0.17
94 | GACGCATA | 0.0516
95 | AAACGGAG | 0.152
96 | CGGTCTCA | 0.0469
97 | AACCGGGG | -0.0803
98 | ACACTCCA | -0.127
99 | AGTCTTCA | -0.0522
100 | GGTCTTAA | -0.104

Row | Sequence | PBM E-score
101 | CGGAATCA | 0.306
102 | GCGAACAA | 0.246
103 | ACGCGGCG | 0.113
104 | AAGGCCGC | 0.051
105 | AAACCCGA | 0.215
106 | CCGGCGCC | 0.354
107 | ACAACGTC | -0.0597
108 | GATAAACC | 0.208
109 | AGACCAAC | -0.108
110 | CCGAATTA | 0.231
111 | CGGACCGC | 0.104
112 | CCGCAAAC | 0.144
113 | CCGGTTAA | 0.297
114 | CCGGGCCC | 0.262
115 | TAACCATA | -0.0927
116 | CAAAATTA | 0.212
117 | AACCGCGA | 0.225
118 | ACCGCATG | 0.0226
119 | ATATTTCA | 0.201
120 | CGGCATGA | 0.313
121 | GCTAACCA | -0.0625
122 | ATATGGTG | -0.0255
123 | ACCAATCA | 0.0919
124 | AGGCCGAA | 0.302
125 | GGAAAAAA | 0.304

Row | Sequence | PBM E-score
126 | ATGGCCTC | -0.106
127 | ACGAATCC | 0.115
128 | ACAGACGG | -0.11
129 | ACCCAGTG | -0.306
130 | AGCCCGGA | 0.314
131 | GTGAGGGA | -0.252
132 | GGGTAGAA | -0.0545
133 | CCCGAGAC | 0.0787
134 | AGTTCCCG | 0.223
135 | GCAACGGA | 0.294
136 | ATCGGAAA | 0.344
137 | CTATTAAA | 0.21
138 | CCGGTACG | -0.00725
139 | AAACCGGC | 0.313
140 | GAGCCCCA | -0.266
141 | AAATGCTC | -0.0216
142 | CCGCGGCC | 0.374
143 | AGGCATGG | -0.0826
144 | CAATTTGC | -0.0817
145 | AAGGCCGA | 0.338
146 | GCAGGAAA | -0.0351
147 | AGTCCGAG | 0.268
148 | GCGGAAGC | 0.105
149 | AAGAGGAG | -0.115
150 | ACCGGATG | 0.307

Row | Sequence | PBM E-score
151 | GATTCGTA | 0.125
152 | AAACGGAC | -0.00077
153 | ATATAAAA | 0.278
154 | ACGCGGAG | 0.143
155 | AGTAGCTC | -0.00154
156 | ATATAACG | 0.255
157 | GTCGGAGA | 0.158
158 | AAAAATTA | 0.253
159 | AGCTGCCC | 0.034
160 | ACTCCGTG | 0.1
161 | GGAGTACC | -0.219
162 | AAACGCCG | 0.334
163 | ACGGCCCG | 0.146
164 | TGTATAAA | 0.0524
165 | CTTCCGTA | 0.322
166 | TGCCGAAA | 0.371
167 | GTCTTAAC | -0.122
168 | ATTGCCGC | 0.162
169 | CAACCGCC | -0.042
170 | TTCAAGAA | 0.312
171 | ATGCCAAT | -0.0596
172 | AATACCGG | 0.336
